Results from PubChem BioAssay (NCATS).
Records with an inconclusive call do not appear. Calls of active or inactive are those of the source. Unless noted, calls come from the whole dose curve; as a rule, active = well fitted curve in the direction sought with a large enough effect; inconclusive = small, poorly fitted or top-dose-only effect, or another doubt; inactive = no such curve, though single readings can be large; an effect the other way counts as inactive or inconclusive.

Legend:
[1] = molecular target: Arylsulfatase A (Homo sapiens) (UniProt P15289); experiment: qHTS screen for enhancers of Arylsulfatase A (ASA1): LOPAC Validation Assay (AID 720538); details: outcome: dose series up to 57.5 µM
Chain of Arylsulfatase A (Homo sapiens) (P15289 whole entry, looked up): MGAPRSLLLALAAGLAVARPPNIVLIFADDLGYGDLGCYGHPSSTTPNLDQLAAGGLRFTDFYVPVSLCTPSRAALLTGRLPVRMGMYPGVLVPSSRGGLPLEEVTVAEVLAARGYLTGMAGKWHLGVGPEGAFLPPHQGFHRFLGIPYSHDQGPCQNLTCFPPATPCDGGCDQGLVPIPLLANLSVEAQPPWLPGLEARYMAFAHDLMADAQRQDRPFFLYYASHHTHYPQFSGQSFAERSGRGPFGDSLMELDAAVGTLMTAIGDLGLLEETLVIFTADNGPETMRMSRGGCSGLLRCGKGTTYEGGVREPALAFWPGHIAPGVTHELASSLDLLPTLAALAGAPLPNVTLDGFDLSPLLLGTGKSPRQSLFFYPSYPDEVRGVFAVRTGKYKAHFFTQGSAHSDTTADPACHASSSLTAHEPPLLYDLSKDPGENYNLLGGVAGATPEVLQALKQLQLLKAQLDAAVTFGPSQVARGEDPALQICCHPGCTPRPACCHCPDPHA
In short: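 Read-out: fluorescence at Ex=525/Em=598 nm after 1N NaOH final stop. Patient fibroblasts carrying ASA-I179S had 48h compound exposure, then 14h room-temperature pNCS hydrolysis (0.5mM final) in lysis buffer. Signal increase = enhanced activity.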

[2] = qHTS assay for small molecule antagonists of the retinoid-related orphan receptor gamma (ROR-gamma) signaling pathway - cell viability counter screen (AID 720652; active = well fitted curve in the direction sought with a large enough effect in the repeat runs; an effect the other way counts as inactive or inconclusive;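 note: CHO reporter cells with doxycycline-induced ROR-gamma expression; series mostly up to about 92 µM; compound exposure lasted 16 hr before ATP read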)
In short: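 CHO cells carrying TET-inducible ROR and RORE-luciferase reporter, plated 5 hr, then dosed with compound plus doxycycline. After 16 hr at 37 C, viability read as intracellular ATP by CellTiter-Glo luminescence.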

| SMILES | outcome [1] | outcome [2] |
| --- | --- | --- |
| O=c1[nH]c(=O)n([C@H]2C[C@@H](O)[C@@H](CO)O2)cc1C=CBr | inactive |  |
| CN[C@H](CC(C)C)C(=O)N[C@H]1C(=O)N[C@@H](CC(N)=O)C(=O)N[C@@H]2C(=O)N[C@H]3C(=O)N[C@H](C(=O)N[C@H](C(=O)O)c4cc(O)cc(O)c4-c4cc3ccc4O)[C@H](O)c3ccc(c(Cl)c3)Oc3cc2cc(c3O[C@@H]2O[C@H](CO)[C@@H](O)[C@H](O)[C@@H]2O[C@H]2C[C@](C)(N)[C@H](O)[C@H](C)O2)Oc2ccc(cc2Cl)[C@H]1O | inactive |  |
| Cc1cc(O)c2c(c1)C(=O)c1cccc(O)c1C2=O |  | inactive |
